Where “and” joins values, the source holds several entries; their conditions need not be identical. Equal values may be shown once.
Legend:
Format in all cases: functional
[1] = biological target: Solute carrier family 2, facilitated glucose transporter member 1 (Homo sapiens) (UniProt P11166); experiment: ST_JUDE_LEISH: Cytotoxicity at 2uM final concentration against transgenic Leishmania Mexicana promastigotes LmGLUT1 that are glucose transport deficient and complemented with the human glucose transporter GLUT1. Activity is measured by DNA content using SYBR green in vitro
[2] = biological target: Hexose transporter 1 (Plasmodium falciparum) (UniProt O97467); experiment: ST_JUDE_LEISH: Cytotoxicity at 2uM final concentration against transgenic Leishmania Mexicana promastigotes LmPfHT that are glucose transport deficient and complemented with the Plasmodium falciparum hexose transporter. Activity is measured by DNA content using SYBR green in vitro
[3] = biological target: Glucose transporter (Leishmania mexicana) (UniProt O61059); experiment: ST_JUDE_LEISH: Cytotoxicity at 2uM final concentration against transgenic Leishmania Mexicana promastigotes LmGT2 that are glucose transport deficient and complemented with the L. Mexicana glucose transporter 2. Activity is measured by DNA content using SYBR green in vitro

Chain of Solute carrier family 2, facilitated glucose transporter member 1 (Homo sapiens) (P11166 whole entry): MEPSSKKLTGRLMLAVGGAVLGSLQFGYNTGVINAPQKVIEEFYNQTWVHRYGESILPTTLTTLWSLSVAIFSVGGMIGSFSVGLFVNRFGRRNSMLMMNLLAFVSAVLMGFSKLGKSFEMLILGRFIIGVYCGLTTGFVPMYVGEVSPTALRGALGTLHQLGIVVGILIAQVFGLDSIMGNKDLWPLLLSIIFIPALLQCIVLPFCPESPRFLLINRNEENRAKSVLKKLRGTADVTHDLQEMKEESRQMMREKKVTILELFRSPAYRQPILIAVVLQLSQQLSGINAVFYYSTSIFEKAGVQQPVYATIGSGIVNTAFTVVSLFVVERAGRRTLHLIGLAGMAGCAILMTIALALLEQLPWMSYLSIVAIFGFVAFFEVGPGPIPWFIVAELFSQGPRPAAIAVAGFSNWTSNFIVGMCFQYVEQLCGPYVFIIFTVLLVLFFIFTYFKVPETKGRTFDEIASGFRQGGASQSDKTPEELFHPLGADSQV

SMILES | inhibition [1] | inhibition [2] | inhibition [3]
O=C(Nc1cccc(-c2cccc(-c3nc4ccccc4[nH]3)c2)c1)NC1CC1c1ccccc1 (stereo not given) | 6.53% and 2.58% | 5.02% and 2.99% | 5.79% and 7.12%
CCCCCCCN1CC[C@@H](CCCc2ccnc3ccc(OCCN4CCNCC4)cc23)[C@@H](CC)C1 | 5.11% | 4.74% | 0.64%
CN1CCC(Oc2ccc(CN3CC[C@H](NC(=O)c4ccc(Cl)c(F)c4)C3)c3ccccc23)C1 (stereo not given in full) | 0.38% | 3.36% | 2.67%
FC(F)(F)c1ccc2[nH]c(-c3ccc(-c4ccc(CNCCc5ccncc5)cc4)cc3)nc2c1 | 1.37% | -3.26% | 0.57%
O=C(/C=C/c1ccc(Cl)c(Cl)c1)NCCCCN1CCCN(C(=O)Nc2ccc(Cl)c(Cl)c2)CC1 | -2.19% | 0.32% | -1.91%
Cc1cccc2nc(-c3ccc(-c4cccc(NC(=O)C(C)CN(C)C)c4)cc3)[nH]c12 (stereo not given) | 8.52% | 7.83% | 3.93%
COc1ccc2nccc([C@@H](O)CN3CCC(NC(=O)/C=C/c4ccnc5ccccc45)CC3)c2c1 | -1.7% | -1.62% | -2.64%
CC(C)CNC(=O)c1cncc(-c2ccc(CNC3Cc4ccccc4C3)cc2)c1 | -0.34% | 1.58% | -0.51%
Oc1ccc(CCNc2nc(NCCCOc3ccccc3-c3ccc(C(F)(F)F)cc3)nc(N3CCNCC3)n2)cc1 | -0.03% | -1.9% | -0.21%
COc1ccc(Nc2nc(C)cc(NCc3ccc(-c4c(C)noc4C)cc3)n2)cc1 | 17.4% | 13.9% | 2.01%
O=C(NCc1cccc(OC(F)(F)F)c1)c1cnc2c(c1)nc(-c1c[nH]c(-c3ccccc3)n1)n2CCc1c[nH]cn1 | 2.3% | 2.34% | -2.01%
CO/C(=C\C=C\c1cc2cc(Cl)c(Cl)cc2[nH]1)C(=O)NCCCN1CCN(c2ccc(OC)cc2)CC1 | 2.11% | 2.47% | 1.28%
C[C@H](NC(=O)C1CCCC1)C(=O)Nc1ccc(-c2ccc(-c3nc4cc(C(F)(F)F)ccc4[nH]3)cc2)cc1 | 2.17% | 0.76% | -1.28%
COc1ccc(C2CCN(CCCCNC(=O)c3ccc(NC(=O)c4ccc(Cl)cc4)cc3)C2)c(OC)c1 (stereo not given) | -0.08% | 0.01% | 0.7%
COc1c(C2CCN(CCCCNC(=O)c3ccc(-c4ccc(Cl)cc4)c(O)c3)CC2)ccc2c1CCCC2 | 2.96% | 2.6% | 0.11%
Nc1ccncc1C(=O)NCCCCN1CCN(c2nsc3ccccc23)CC1 | -0.32% | 0.47% | -1.16%
COc1cccc(CNC(=O)NC2CCN(c3ccnc(Nc4cc(OC)c(OC)c(OC)c4)n3)C2)c1 (stereo not given) | 2.39% | 1.6% | 2.88%
CNC(=O)C(C)N(c1ccc(Cl)cc1)c1nc(C(C)(C)C)cs1 (stereo not given) | -1.9% | -2.14% | 3.15%
CSc1cccc(NC(=O)c2cc3ccccc3oc2=O)c1 | 0.58% | 0.06% | -3.2%
CCCNCc1ccc(-c2ccc(CN(C(=O)c3nn(-c4ccccc4)nc3C)C3CCOCC3)cc2)nc1 | -0.49% | -0.28% | -1.66%
COc1cc(NC(=O)Nc2ccc([N+](=O)[O-])cc2OC)c(OC)cc1Cl | 16.6% | 9.29% | 5%
Cn1nccc1C(=O)NCCNCc1ccc(-c2cccc(-c3nc4cc(F)ccc4[nH]3)c2)cc1 | -0.28% | -4.29% | -1.92%
CCCCCN1CCN(Cc2cccc(NC(=O)c3ccc(Cl)c(Cl)c3)c2)CC1 | 1.39% | 1.08% | 1.32%
FC(F)(F)c1ccc2[nH]c(-c3ccc(-c4ccc(CNCCN5CCNCC5)cc4)s3)nc2c1 | 9.4% | 10.4% | 9.03%
CCCCOc1c(CCNCCCCNCCc2cc(OC)c3ccccc3c2OCCCC)cc(OC)c2ccccc12 | 4.98% | 5.5% | 2.03%

SMILES | inhibition [1] | inhibition [2] | inhibition [3]
Cc1ccc(NC(=O)Nc2ccc(Cl)c(C(F)(F)F)c2)cc1-c1ccc(C(=O)Nc2ccncc2)cc1 | 3.55% | 2.27% | 3.98%
CC(Nc1cc(-c2ccccn2)nc(-c2ccccn2)n1)c1ccccc1 (stereo not given) | 23.4% | 12.8% | 17.5%
COc1ccc(C(=O)CCC(=O)N(Cc2ccc(-c3ccc(CNCCc4ccc(S(C)(=O)=O)cc4)cn3)cc2)C2CC3CCC2C3)cc1F (stereo not given) | 12.7% | 9.69% | 8.16%
N#CC(CC(=O)c1ccc(Cl)cc1)c1cccc(F)c1 (stereo not given) | 1.46% | -1.27% | 1.13%
O=c1cc(NCCCNC2CCCc3c2ccc2ccccc32)[nH]c2ccccc12 (stereo not given) | 4.07% | 4.85% | 2.74%
CC(C)NCc1ccc(OCc2cccc(COc3ccc(CNC(C)C)cc3I)c2)c(I)c1 | 112% | 109% | 113%
O=C(Nc1ccc2c(c1)CCN2C1CCN(Cc2cc(F)cc(F)c2F)C1)c1ccco1 (stereo not given) | 1.75% | 2.07% | 3.47%
CC1(CCc2ccccc2)N=C(N)N=C(N)C1c1ccc(Cl)c(Cl)c1 (stereo not given) | 9.55% | 9.47% | 8.62%
Clc1ccc(OCCC2CCN(CCCCCCCN3CCC(CCOc4ccc(Cl)c(Cl)c4)CC3)CC2)cc1Cl | 9.59% | 11.4% | 3.47%
Cc1ccccc1C1CCN(C2CCC(NC(=O)C3=Cc4ccccc4OC3)CC2)CC1 (stereo not given) | 5.24% | 4.94% | 4.67%
C[C@H](Cc1ccc(Oc2ccc(C[C@@H](C)NC[C@H](O)c3cccc(Cl)c3)cc2)cc1)NC[C@H](O)c1cccc(Cl)c1 | 106% | 104% | 102%
COc1cc2nc(SCCCC#N)n(C3CCCCCC3)c(=N)c2cc1OC | 7.27% | 5.84% | 2.84%
Cc1cc2c(cc1C(F)(F)F)N(C(=O)Nc1cc(C(=O)NCCN(C)C)cc(C(F)(F)F)c1)CC2 | 4.3% | 2.66% | 3.69%
CCC[C@@H]([C@@H](CC1CCC(C)CC1)C(=O)N[C@@H](CO)C(=O)Nc1nccs1)N(O)C=O (stereo not given in full) | 1.25% | 2.18% | 1.54%
CC(C)CNC(=O)c1ccnc(-c2ccc(CNCCCc3ccccc3)cc2)c1 | 2.32% | 3.19% | 2.74%
O=S(=O)(NCCN1CCCC1)c1ccc(-c2cccc(CNCc3ccsc3)c2)s1 | 5.4% | 2.42% | -1.72%
Cc1cc(Nc2cccc(C(F)(F)F)c2)nc(N)n1 | 0.43% | 0.91% | 1.19%
COc1ccc2nccc([C@@H](O)CN3CCC(NC(=O)c4cc5c(Cl)cc(Cl)cc5[nH]4)CC3)c2c1 | 5.68% | 7.48% | 0.08%
O=c1cnc2ccc(F)cc2n1CCN1CCC(NCc2cc(-c3ccccc3)cs2)CC1 | 28.4% | 32.4% | 48.5%
C=CCOc1ccc(-c2c(C)[nH]c(C)c(Br)c2=O)cc1 | 2.12% | 2.01% | -0.17%
CCOC(=O)c1ccc(N2CCN(c3cc(Cl)ccc3C)CC2)c(NC(=O)Nc2ccc(Cl)c(Cl)c2)c1 | -3.21% | -3.18% | -0.61%
O=C(Nc1ccc(Cl)c(Cl)c1)Nc1ccccc1N1CCNCC1 | 0.02% | 0.2% | 1.04%
CCOc1ccc2[nH]c(C)cc(=NN=Cc3ccncc3)c2c1 | 0.75% | 0.8% | -2.05%
CS(=O)(=O)NCCCNCc1cccc(-c2ccc(-c3nc4cc(C(F)(F)F)ccc4[nH]3)s2)c1 | 1.55% | 2.21% | 1.74%
Cc1ccccc1C1CCN(C2CCC(NC(=O)c3ccc(-c4cccc(C(F)(F)F)c4)o3)CC2)CC1 (stereo not given) | 5.47% | 2.19% | 3.24%

Reference: ChEMBL document CHEMBL3433997, “St. Jude Leishmania screening dataset” (2016)
